# Compounds with a hit are over-represented: about 10% of the library has one in this group of screens.
# PLK1 PBD inh = qHTS for Inhibitors of PLK1-PDB (polo-like kinase 1 - polo-box domain): Primary Screen; Serine/threonine-protein kinase PLK1 (Homo sapiens), P53350; Plk1 PBD binding of FITC phosphopeptide, fluorescence polarization; Potency, µM, inactives show max response, negative = inhibition, hits mostly inhibitors; 360,000 tested, 2.8% active; note: potency is the fitted concentration of half-maximal effect; series mostly up to about 57 µM; nearly all actives have a fitted effect of over 65% in size
# G9a inh = qHTS Assay for Inhibitors of Histone Lysine Methyltransferase G9a. G9a H3K9 monomethylation, AlphaScreen, 2 h. 350,000 tested, 8.8% active. Histone-lysine N-methyltransferase EHMT2 (Homo sapiens), Q96KQ7. Potency, µM (series often up to 102 µM), for the others: top-dose activity, negative = inhibition, most hits filed as inhibitors; note: potency is the fitted concentration of half-maximal effect; nearly all actives have a fitted effect of over 75% in size
# Target sequence (Q96KQ7 913-1193 limits assumed): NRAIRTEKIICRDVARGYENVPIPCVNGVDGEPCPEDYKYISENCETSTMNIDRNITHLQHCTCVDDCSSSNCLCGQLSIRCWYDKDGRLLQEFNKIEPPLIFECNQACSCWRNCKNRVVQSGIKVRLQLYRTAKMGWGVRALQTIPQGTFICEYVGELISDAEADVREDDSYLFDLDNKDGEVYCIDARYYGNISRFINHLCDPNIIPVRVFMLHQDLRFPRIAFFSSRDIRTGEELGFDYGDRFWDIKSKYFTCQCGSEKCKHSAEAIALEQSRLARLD
#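 Chemiluminescent proximity detection of H3K9 monomethylation, read after 10 min bead incubation in the dark. Reaction: 20 nM G9a, 500 nM biotin-H3K9 peptide, 20 uM SAM cofactor, 2 h, room temperature, following 15 min enzyme-compound preincubation.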
# VDR inh = Inhibitors of the vitamin D receptor (VDR): qHTS; Vitamin D3 receptor (Homo sapiens), P11473; VDR-SRC2-3 peptide fluorescence polarization, 2 h; Potency, µM, for inactives: max response, negative = inhibition, hits mostly inhibitors; 400,000 tested, 0.93% active; note: potency is the fitted concentration of half-maximal effect
# Target sequence (P11473 whole entry, looked up): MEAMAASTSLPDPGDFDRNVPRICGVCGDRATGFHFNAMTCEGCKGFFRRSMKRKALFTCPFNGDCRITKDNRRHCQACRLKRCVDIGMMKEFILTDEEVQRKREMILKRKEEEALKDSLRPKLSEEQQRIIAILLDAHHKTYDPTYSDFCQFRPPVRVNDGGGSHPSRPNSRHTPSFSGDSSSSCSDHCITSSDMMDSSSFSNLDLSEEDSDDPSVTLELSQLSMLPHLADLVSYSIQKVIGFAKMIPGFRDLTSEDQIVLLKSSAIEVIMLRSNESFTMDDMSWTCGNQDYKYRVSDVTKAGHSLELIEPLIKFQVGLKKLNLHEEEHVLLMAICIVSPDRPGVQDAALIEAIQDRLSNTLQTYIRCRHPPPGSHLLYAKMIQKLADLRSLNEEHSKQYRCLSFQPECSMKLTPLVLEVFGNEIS
#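 FP read-out; VDR + SRC2-3 coactivator peptide; 23 nl compound by pintool; 2 h RT incubation; reagents held at 4 deg C, protected from light.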
# CCT modulator = High-Throughput Screening for Modulators of Cytosolic Chaperonin Activity. 360,000 tested, 0.3% active. purified chaperonin ATPase assay, HTRF ADP detection, 30 min. AID 651819, 2012. activity change, % (test concentration not listed), hits read low; in the data active = activity change below about -30%
#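 Enzyme 40 or 20 nM (batch-dependent) in Tris pH 7.4/KCl/MgCl2/DTT; cpd 76 uM single point; ATP 10 uM; 30 min 37 °C; Transcreener ADP HTRF detection, 30 min RT; ratio 665/615.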
# Sfp PPTase inh = qHTS Assay for Inhibitors of Bacillus subtilis Sfp phosphopantetheinyl transferase (PPTase); 4'-phosphopantetheinyl transferase ffp (Bacillus subtilis), Q9F4F7; Biochemical Sfp PPTase activity, qHTS; Potency, µM, for inactives: largest response in the series, negative = inhibition, hits mostly inhibitors; 310,000 tested, 3.5% active; AID 1490, 2009;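 note: the enzyme is Sfp with the accession as filed and its product quenches rhodamine fluorescence; potency is the fitted concentration of half-maximal effect; 0% = enzyme reaction without inhibitor and -100% = no enzyme wells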
#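 Compounds were incubated with enzyme (final 15 nM) for 15 min at room temperature before substrate addition started the reaction. Fluorescence at 525 nm excitation, 598 nm emission was recorded immediately and after 30 minutes.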
# Mm-Cpn inhibitor = Inhibitors of TCP-1 ring complex (TRiC) of Methanococcus maripaludis (MmCpn): qHTS; Chaperonin Mm-Cpn (Methanococcus maripaludis); purified Mm-Cpn ATPase, ADP Transcreener TR-FRET; Potency, µM (titrated, usually from 76.9 µM), without a hit: at the highest dose activity, negative = inhibition, usual class: inhibitors; 330,000 tested, 0.031% active; AID 504842, 2011; note: potency is the fitted concentration of half-maximal effect; nearly all actives have a fitted effect of over 80% in size
#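 Inhibition of chaperonin ATP hydrolysis is measured as reduced ADP production, detected by competitive TR-FRET in which signal falls with ADP. Final enzyme 25 nM and ATP 10 uM, reacted 30 min at 37°C.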
# * marks the source's active call; other numbers are inactive results; ? = inconclusive; . = no result given; [ ] = dose if it differs, or a comment. Unless noted, calls come from the whole dose curve; as a rule, active = well fitted curve in the direction sought with a large enough effect; inconclusive = small, poorly fitted or top-dose-only effect, or another doubt; inactive = no such curve, though single readings can be large; an effect the other way counts as inactive or inconclusive. Unless noted, % is set by controls: 0 for no effect and ±100 for the full control effect.
SMILES,PLK1 PBD inh,G9a inh,VDR inh,CCT modulator,Sfp PPTase inh,Mm-Cpn inhibitor
O=C(/C=C/c1cccnc1)c1ccccc1O,-21%,35µM*,?,0,45µM*,-3%
COc1cc(/C=N/Nc2nc3ccccc3s2)cc([N+](=O)[O-])c1O,-29%,32µM*,-11%,-2,?,-1%
Cc1[nH]c2ccc(C(=O)NCCCN3CCCCC3)cc2c1C,2%,4%,4%,2,2%,0%
Cc1cccc(NC(=S)N/N=C/c2cccn2Cc2ccc(F)cc2)c1,1%,?,-3%,-7,-15%,-2%
CCCCn1c(N)c(N(CC(C)C)C(=O)C2CCN(C(=O)c3ccc(Cl)cc3)CC2)c(=O)[nH]c1=O,0%,?,0%,2,.,-1%
c1ccc(-n2cnc3cc(NCc4ccco4)ccc32)cc1,-29%,11µM*,-18%,-3,-4%,-2%
CC(C)(C)C1CCc2c(sc(NC(=O)c3cccc(Cl)c3)c2C(=O)NCc2ccco2)C1 (stereo unspecified),.,-4%[59 µM],-26%,.,.,.
COc1ccc(S(=O)(=O)Nc2ccc3c(c2)OCO3)cc1,-4%,2%[59 µM],2%,-1,-4%,2%
COc1cccc2cc(-c3nc(-c4ccccc4F)no3)c(=O)oc12,.,20%[59 µM],1%,.,.,.
CC(=O)N1CCC2(CCCN(c3ccccn3)C2)CC1,.,1%[12.7 µM],-11%,.,4%,.
Cc1ccc(Cl)cc1NC(=S)N(C)N,4%,.,-7%,-1,?,-1%
CCN(CC)CCn1c(NC(=O)c2ccc(C)cc2)nc2ccccc21,-5%,-10%,-4%,-1,13%,-2%
O=C(CN1CCCC1)Nc1ccccc1Sc1ccc(Cl)cc1,-3%,0%[59 µM],0%,-35*,79µM*,-6%
COC(=O)C1CCC(=S)N1C(=O)c1ccccc1 (stereo unspecified),-20%,45µM*,?,-7,?,-11%
C=C1CC[C@H](O)C/C1=C/C=C1\CCC[C@]2(C)C([C@H](C)CCCC(C)(C)O)CC[C@@H]12 (stereo partly specified),.,22%[59 µM],11%,.,4%,.
CCn1c(-c2csc3c2CCCC3)n[nH]c1=S,-1%,7.9µM*,2%,-2,-6%,0%
Nc1nc2nc(SCC(=O)N3CCCc4ccccc43)[nH]c2c(=O)[nH]1,.,79µM*,.,.,-9%,-2%
O=C(/C=C\NCC(=O)c1ccccc1)c1ccc2ccccc2c1,-24%,7.9µM*,?,-1,-13%,-13%
CCOc1ccc(-n2c(SCC(=O)N3CCCC3)nc3c([nH]c4ccccc43)c2=O)cc1,.,15%[59 µM],8%,.,.,.
N#CC1=C(Nc2ccccc2Cl)SC(c2ccncc2)NC1=O (stereo unspecified),27µM*,.,.,-2,.,.
COc1ccc(NC(=O)CC2Sc3ncnn3C2=O)cc1 (stereo unspecified),?,1.4µM*,-19%,-2,45µM*,1%
Cc1cc(NC(=O)CCCN2C(=O)c3cccnc3C2=O)no1,3µM*,7%[12.7 µM],-19%,1,-10%,1%
Cc1nc(N2CCCCC2)c2sc(=S)n(C)c2n1,-16%,?,4%,2,13%,-6%
Cc1cccc(N(C)C(=O)CSc2nc3ncccc3o2)c1,.,15%[59 µM],-12%,.,.,.
COc1cc(CN2CCc3ccc(NC(=O)CCc4ccccc4OC)cc3C2)ccc1O,-10%,45µM*,-9%,0,-4%,-5%
SMILES,PLK1 PBD inh,G9a inh,VDR inh,CCT modulator,Sfp PPTase inh,Mm-Cpn inhibitor
Cn1nc(C(F)(F)F)c(/C=N/OC(=O)c2ccccc2)c1Sc1ccc(Cl)cc1,-5%,8%[59 µM],89µM*,1,3%,-2%
CN(C)Cc1ccccc1-c1cc(NC2CC2)ncn1,.,.,-2%,.,-11%,.
CCOc1ccc(OCC)c(NC(=O)C2CCN(S(=O)(=O)c3cn(C)cn3)CC2)c1,.,12%[59 µM],19%,.,.,.
CC(C)CCNC(=O)c1cnc2sc(N3CCCCC3)nn2c1=O,.,8%[59 µM],6%,.,.,.
COc1ccc(C(=O)N/C(N)=N/c2nc3ccccc3o2)cc1,-10%,42%[59 µM],13%,-1,-1%,1%
CCNC(=O)CC1C(=O)N(c2ccccc2)C(=O)N1Cc1ccc(F)cc1 (stereo unspecified),.,-1%[59 µM],-1%,.,.,.
Cc1cc(C)cc(NC(=O)C2CC(=O)N(c3ccccc3)C2)c1 (stereo unspecified),.,1%[59 µM],-21%,.,.,.
CCC1(C)Cc2sc3c(=O)[nH]c(=S)[nH]c3c2CO1 (stereo unspecified),11µM*,3.5µM*,-16%,1,?,-2%
CCc1ccc(/C=C/c2c[nH]c3ccccc23)[n+](CC)c1,12%,7.1µM*,-3%,1,-49%,-2%
CCCC(=O)Oc1c(Sc2ccc(Cl)cc2)c(C)nn1-c1ccccc1,.,4µM*,50µM*,.,.,.
CC(C)(Oc1ccc(C2CCCc3ccccc32)cc1)C(=O)O (stereo unspecified),.,-2%[12.7 µM],-1%,.,-3%,.
Cc1ccc(-n2ncc(C(=O)NCCc3c[nH]c4ccccc34)c2C2CCN(C(=O)OC(C)(C)C)CC2)cc1C,.,-65%[59 µM],-14%,.,.,.
COc1ccc(-n2c(=O)c(-c3ccc(Cl)cc3)nc3cnc(N4CCNCC4)nc32)cc1,.,4%[0.501 µM],-16%,.,-22%,.
CC(=O)Nc1nc(C)c(-c2csc(Nc3ccc(O)cc3)n2)s1,-29%,4.5µM*,89µM*,-1,35µM*,-9%
COc1ccc(-c2nc3cnc(N4CCN(C)CC4)nc3n(CCc3ccccc3)c2=O)cc1,.,10%[0.501 µM],-1%,.,26%,.
